Laboratory results taken from PubChem BioAssay AID652104 (National Center for Advancing Translational Sciences (NCATS), 2013).
Screen size: about 410,000 compounds; about 7,200 (1.8%) were called active. Not shown: some 7% with an inconclusive outcome. The sample as a whole holds a higher share of actives than the screen did. Values without a mark were called inactive. Calls come from the whole dose curve; as a rule, active = well fitted activation curve with a large enough effect; inconclusive = small, poorly fitted or top-dose-only effect, or another doubt; inactive = no such curve, though single readings can be large or run the other way.

Experiment: qHTS of TDP-43 Inhibitors; note: nearly all actives have a fitted effect of over 50% in size; for growth rescue (activation): % of control where 0% means no effect
Conditions: TDP-43 expressing yeast growth rescue, BacTiter-Glo, 24 h; series mostly up to 46.1 µM; growth rescue (activation): at the top concentration
In short: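 Yeast expressing TDP-43 (pregrown in raffinose, seeded at OD600=0.02 in galactose medium) exposed to compounds 24 hr at 30 deg C. Growth read by BacTiter-Glo luminescence; rescue of toxicity appears as increased signal.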
Potency is the fitted concentration of half-maximal effect.

Row | SMILES | Potency | growth rescue (activation) [%]
1 | Cc1ccnc(-n2c(C)cc(/C=C3\C(=O)NC(=S)N(C)C3=O)c2C)c1 | 35.5 µM (active) | 
2 | CCOc1ccc(S(=O)(=O)NCc2ccc3c(c2)OCO3)cc1C | 12.6 µM (active) | 
3 | Cc1ccc([C@H]2C[C@H](O)[C@@H](n3cc(COC(=O)c4ccccc4)nn3)CN2C(=O)C2CCCCC2)cc1 |  | 11.7
4 | COc1ccc(-n2nnnc2C(c2cccc3ccccc23)N2CCC(n3c(=O)[nH]c4ccccc43)CC2)cc1 (configuration not stated) |  | 19.2
5 | CC(C)N(CC#CCC1(O)c2ccccc2-c2ccccc21)C(C)C |  | -17.2
6 | CCOC(=O)c1cccc(C2=C(CNC(=O)c3ccncc3)[C@H]3CC[C@@H](C2)N3Cc2ccccc2)c1 |  | 16.2
7 | O=c1[nH]c2ccccc2n1C1CCN(C(c2ccccc2)c2nnnn2Cc2ccccc2)CC1 (configuration not stated) |  | 0
8 | O=c1c2ccccc2nc(-c2ccc(Cl)cc2Cl)n1-c1ccncc1 |  | 3.25
9 | COc1ccc(CNCCc2ccc3c(c2)OCO3)c(OC)c1OC |  | 0.202
10 | C[C@@H]1C[C@@H]2O[C@H]2/C=C\C=C\C(=O)Cc2c(Cl)c(O)cc(O)c2C(=O)O1 | 11.2 µM (active) | 
11 | CC(C)Oc1ccc(NC(=O)c2cc3ccccc3o2)cc1 |  | -11.1
12 | ClC(Cl)(Cl)c1ccccc1 |  | 20.2
13 | COC(=O)C1=C(c2ccccc2OCc2ccccc2)C[C@@H]2CC[C@H]1N2C(=O)NCc1ccc(OC)cc1 | 35.5 µM (active) | 
14 | COc1ccc(-c2nn(CCC#N)cc2C(=O)Nc2ccc(C(C)=O)cc2)cc1 |  | 0
15 | COC(=O)C1=C(c2ccc(F)cc2F)C[C@@H]2CC[C@H]1N2C(=O)NC1CC1 |  | 13.1
16 | c1ccc(-c2nnc(SCc3nc4ccccc4[nH]3)o2)cc1 | 12.6 µM (active) | 
17 | Cc1cc(C=C2C(=O)NC(=O)NC2=O)c(C)n1-c1ccncc1 |  | 0
18 | Cc1ccc(-c2nc3ccccc3c(=O)n2-c2ccc(Br)cn2)cc1 |  | 3.11
19 | Cc1ccc([C@H]2C[C@H](O)[C@@H](n3cc(COC(=O)c4ccccc4)nn3)CN2CC2CCCCC2)cc1 |  | 0
20 | COC(=O)C1=C(c2ccc(F)cc2OCc2ccccc2)C[C@@H]2CC[C@H]1N2C(=O)NCc1ccc2[nH]ccc2c1 |  | 4.65
21 | C[C@]12CCC3C(CC[C@H]4[C@H](O)[C@H](O)CC[C@]34C)C1CCC2=O (some centres not stated) |  | 9.92
22 | COc1cccc(C(c2nnnn2-c2ccc3c(c2)OCCO3)N2CCC3(CC2)C(=O)NCN3c2ccccc2)c1OC (configuration not stated) |  | 27.4
23 | Oc1cc2c(cc1CN1CCN(c3ccccc3)CC1)OCO2 |  | -5.52
24 | Cc1cccc(Cn2cccc(C(=O)Nc3ccc4c(c3)OCCO4)c2=O)c1 |  | 17
25 | CC12CCC3C(CCC4CC(=O)CCC43C)C1CC(=NO)C2=O (configuration not stated) | 15.8 µM (active) | 
26 | CC1CNCCN1c1ccc(Cl)cc1 (configuration not stated) |  | -10.5
27 | O=C(Cc1ccc(Cl)cc1)NCCN1CCN(C(=O)Cc2ccc(Cl)cc2)CC1 |  | -16.1
